# Screening data from PubChem.
# Tgondii IFNg: blocks Toxoplasma gondii growth in the presence of IFN-gamma; Toxoplasma gondii growth in IFN-gamma-treated host cells; hits give low values; activity change, negative = inhibition, % (concentration not given with the values); 3.8% of 69,000 active; AID 1259416; in the data active = activity change below about -70%, passing the limit was not always enough;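 also: host cells are HeLa cells infected with Toxoplasma gondii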
# * hit, by the source's call; i = inactive; ! = not active in a repeat. This excerpt belongs to a sample that is enriched for hits.
SMILES,Tgondii IFNg
CCc1ccc(-c2c(-c3ccccc3)ncn2CCS(C)(=O)=O)nc1,1
Cc1ccc(N=Nc2c(-c3ccccc3)[nH]n(C(N)=S)c2=O)cc1,-105*
Cc1oc(-c2ccc(C(=O)NCc3ccccn3)cc2)nc1CN1CCN(c2ccccc2)CC1,-29
CN(C)CC1(O)CCCN(S(=O)(=O)c2ccc(C(F)(F)F)cc2)CC1 (stereo not drawn),-14
Cc1nc(C(C)C)ncc1C(=O)N1CCC(c2ccccc2C(=O)O)C1 (stereo not drawn),7
C=CCNc1c(C(=O)OC)c(=O)[nH]c2c(Cl)cccc12,23
Cc1c(CN2CCCC2c2ccccn2)[nH]c2ccc(F)cc12 (stereo not drawn),1
O=C1N(Cc2ccccc2)C(=O)C2(CCN(Cc3ccsc3)CC2)N1CCc1ccccc1,-64
COc1cccc(C(=O)N2CCc3c([nH]c4ccccc34)C2c2ccc(F)cc2)c1 (stereo not drawn),i
CCN1c2cc(Cl)ccc2C(=O)NC12CCN(C(=O)Nc1ccc(OC)cc1)CC2,285
CCCCCCCc1ccc(C(=O)NC(=S)Nc2cc(C)on2)cc1,-92*
CC(C)CN1CC2(CCN(S(=O)(=O)c3cccs3)CC2)C2(CCN(C)C2=O)C1 (stereo not drawn),-30
O=C(Nc1ccc(F)cc1)c1c(O)c2ccccc2n(-c2ccccc2)c1=O,408
CC(=O)Nc1ccccc1NC(=O)c1ccccc1F,8
CC(C)(C)CC(C)(C)c1ccc(O)c(-n2nc3ccccc3n2)c1,-5
COc1ccc(-c2csc(NC(=O)c3ccccc3C)n2)cc1,-7
CCN1Cc2ccccc2CC1C(=O)NCc1nncn1C1CCCCC1 (stereo not drawn),3
Cc1ccc(C(=O)N2CCN(c3nc(C)nc4sc5c(c34)CCCC5)CC2)cc1,-96*
COc1ccc2c3c(n(C)c2c1)[C@@H](CO)N(Cc1nccs1)CC31CCN(C(=O)CN(C)C)CC1,5
COc1ccc(-c2c(C(=O)Nc3ccccc3)c(C)[nH]c(=S)c2C#N)cc1,72
O=c1[nH]nc(Cc2ccncc2)n1Cc1ccccc1F,-49
COc1ccc(S(=O)(=O)CCNC(=O)c2cc3cc(C)cc(C)c3nc2C)cc1,16
COc1cccc(CNc2ncc(-c3ccncc3)c(-c3cccs3)n2)c1,-52
O=C(Nc1ccccc1C(=O)Nc1cccc2ccccc12)Nc1cccc2ccccc12,135
CC(C)NC(=O)N1CCC2(CC1)CCn1c(-c3cnn(C)c3)cnc12,-5
SMILES,Tgondii IFNg
Cc1cc(C)cc(C(=O)NCCc2sc(-c3ccc(F)cc3)nc2C)c1,-77*
CCN1CCCC(C2NCCc3nc(N)sc32)C1 (stereo not drawn),6
Cc1ccc(-n2ncc3c(-n4nc(C)cc4NC(=O)C4CCCC4)ncnc32)c(C)c1,-106*
Cc1ccc(C(=O)N2CCC3(CC2)CC(CC(=O)NCC(C)C)c2ccccc2O3)o1 (stereo not drawn),-39
CCc1noc(CC)c1C(=O)Nc1nc(-c2ccc(OC)c(OC)c2)cs1,-82*
O=C1NCC[C@]12CN(C1CCOC1)C[C@H]2c1ccccc1 (stereo partly drawn),-3
COc1c(C(=O)NCC(C)n2cncn2)cnc2cc(Cl)ccc12 (stereo not drawn),-67
CCOC(=O)C1CCCN(C(=O)S(=O)(=O)c2ccc(-c3csc(C)n3)s2)C1 (stereo not drawn),21
O=C(c1cc2c([nH]c1=O)CCC2)N1CCN(c2ccnc3cc(Cl)ccc23)CC1,-8
COc1ccc(NC(=O)CCCCc2cccs2)cc1,-3
CC(=O)NC12CC3CC(C1)CC(C(=O)NC(c1ccc(F)cc1)c1nccn1C)(C3)C2 (stereo not drawn),13
C/C=C/c1ccc(C2[C@@H]3CN(C(=O)Nc4ccc(C(F)(F)F)cc4)C[C@H]2N3)cc1 (stereo partly drawn),-79*!
O=C(NCCc1csc(-c2ccccc2)n1)[C@H]1CSCN1S(=O)(=O)c1cccc(Cl)c1,-42
O=C(NCCCOc1ccccc1)c1c(O)cccc1O,12
Cc1nn(CC(=O)NC2CCN(c3nc(C)c(C)c(=O)[nH]3)CC2)c(C)c1C,5
CC(C)c1ccc(S(=O)(=O)N2C[C@@H]3OCCN(Cc4cnn(C)c4)[C@H]3C2)cc1,0
COC(=O)c1ccc(Cl)cc1NC(=O)N1CCC2(CC1)Nc1cc(F)ccc1-n1cccc12,i
COc1ccc(-c2nc(CSc3nc4c(c(=O)[nH]3)CN(Cc3ccccc3)CC4)c(C)o2)cc1,-77*
COCCN1Cc2ccccc2C2(CCN(C(=O)c3ccno3)CC2)C1,-3
O=C(CCCCCCC(=O)Nc1cccnc1)NO,-84*
COc1cccc(-c2nc(Cn3ccn4nc(-c5ccccc5)cc4c3=O)c(C)o2)c1OC,10
COC(=O)C1(Cc2ccccc2-c2c[nH]c3ccccc23)CCOCC1,8
CC(C)C(=O)N1CCCC2(CCCN2CCCc2ccccc2)C1 (stereo not drawn),-8
N#Cc1ccc(-c2ccc3c(c2)[C@@H]2[C@@H](CCN2C(=O)C2CCCCC2)[C@H](CO)N3)cc1,-63
CC(C)(C)c1ccc(-c2nc3ccccc3[nH]2)cc1,-87*
SMILES,Tgondii IFNg
OC1O[C@@H]2COC(c3ccccc3)O[C@H]2[C@H](O)[C@H]1O (stereo partly drawn),24
Cc1cc(NC(=O)CCCC(=O)O)no1,-33
COCCO[C@H]1CCN(Cc2c(C)noc2C)[C@H]1Cc1ccccc1,-31
Cc1c(NC(=O)CN2CCN(C)C(=O)C(Cc3ccccn3)C2)cnn1C (stereo not drawn),3
Cc1cc2ncn(CCC(=O)O)c2cc1C,30
CC(C)c1ccc(-c2cn(C(C)c3nccs3)nn2)cc1 (stereo not drawn),172
COc1ccccc1-c1ccc2c(c1)[C@H]1[C@H](CCN1C(=O)C1CCC1)[C@@H](CO)N2,-76*
O=S(=O)(c1cccc(Cl)c1)N1CCc2nc(-c3ccccc3)sc2C1,1
Cc1cc(C)n(C2CCN(C(=O)c3cnn4c3CCCC4)C2)n1 (stereo not drawn),-4
CS(=O)(=O)Cc1cccc(C(=O)O)c1,-11
CC(CNC(=O)c1cnon1)Oc1cccnc1 (stereo not drawn),1
COCCO[C@H]1CCN(S(=O)(=O)C2CC2)[C@H]1Cc1cnn(C)c1,-10
Cc1ccc(S(=O)(=O)N(C)Cc2nc(-c3ccccc3C)oc2C)c(C)c1,-13
O=C(NC1(c2ccc(Cl)cc2)CCC1)c1ccc2c(c1)OCCO2,115
Cc1ccc(-c2nc(C(=O)NCCN3CCOCC3)c3n2CCCCC3)cc1,13
COc1ncc(C(=O)Nc2ccc(N3CCCC3)c(F)c2)cn1,45
Cc1nc(-c2ccc(Cl)cc2)sc1CCNC(=O)c1cccc(C(F)(F)F)c1,-41
CCn1c(C2CCCN(Cc3cnn4c(C)cc(C)nc34)C2)nn(C)c1=O (stereo not drawn),-46
COc1cc(OC)c(NC(=O)Nc2ccc(-c3nc(-c4ccc(C)cc4)co3)cc2)cc1Cl,-77*
C=CCc1c(C)nc2ccc(C(=O)OCC)cc2c1Cl,-102*
CCC(c1ccccn1)N(C)C(=O)Cc1cc(C)no1 (stereo not drawn),-6
COc1ccc(C(=O)/C=C/c2ccc(OC(=O)c3cc(OC)c(OC)c(OC)c3)cc2)cc1,-25
CO[C@@H]1[C@H](N(C)C(=O)c2ccccc2)C[C@H]2O[C@]1(C)n1c3ccccc3c3c4c(c5c6ccccc6n2c5c31)C(=O)NC4,-84*
CCn1ncnc1CN1CCC(c2nn(C)c(=O)n2-c2ccccc2)CC1,-74*
CCN1c2cc(C)ccc2-n2cccc2C12CCN(S(=O)(=O)c1ccccc1Cl)CC2,-78*
O=C(Cc1ccccc1F)N1C[C@@H]2CN(CC3CC3)CCO[C@@H]2C1,0
CCC(c1nc(CC2CCN(C)CC2)no1)n1cccn1 (stereo not drawn),8
Cc1ccoc1C(=O)N1CCC2(CC1)CC(=O)N(Cc1ccncc1)C2,4
